According to PubChem BioAssay (NCATS):
Inconclusive results are not listed. Activity calls are given as the source filed them. Calls come from the whole dose curve; as a rule, active = well fitted curve in the direction sought with a large enough effect; inconclusive = small, poorly fitted or top-dose-only effect, or another doubt; inactive = no such curve, though single readings can be large; an effect the other way counts as inactive or inconclusive.

Assays:
[1] = Quantitative High-Throughput drug screen in 47 multiple myeloma cell lines against the NCATS MIPE library collection: Karpas25_ECACC cell viability assay (AID 1918968; note: nearly all actives have a fitted effect of over 35% in size)
How it was run: (§1)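 Approved and investigational drugs from MIPE 4.0 were added by pin tool to 500 cells per well. After 48 hours at 37C, ATP-based CellTiter-Glo luminescence indicated remaining viability.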

[2] = Quantitative High-Throughput drug screen in 47 multiple myeloma cell lines against the NCATS MIPE library collection: KMS12PE_JCRB cell viability assay (AID 1918972); note: nearly all actives have a fitted effect of over 30% in size
How it was run: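 We plated 500 myeloma cells per well, pinned in MIPE 4.0 compounds, and incubated for 48 hours at 37C. ATP was then quantified with CellTiter-Glo, with DMSO and media-only wells defining 100% and 0%.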

[3] = Quantitative High-Throughput drug screen in 47 multiple myeloma cell lines against the NCATS MIPE library collection: KMS20_JCRB cell viability assay (AID 1918973); note: nearly all actives have a fitted effect of over 45% in size
How it was run: as §1

[4] = Quantitative High-Throughput drug screen in 47 multiple myeloma cell lines against the NCATS MIPE library collection: KMS21BM_JCRB cell viability assay (AID 1918974); details: ATP luminescence, 48 h; viability: at 45.8 µM (top of the series) unless noted
How it was run: as §1

[5] = Quantitative High-Throughput drug screen in 47 multiple myeloma cell lines against the NCATS MIPE library collection: NCIH929_DSMZ cell viability assay (AID 1918978); note: nearly all actives have a fitted effect of over 35% in size
How it was run: (§2)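 Plated at 500 cells per well, myeloma lines received MIPE 4.0 compounds by pin tool. Following 48 h culture at 37 °C, CellTiter-Glo luminescence gave viability relative to DMSO and media-only controls.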

[6] = Quantitative High-Throughput drug screen in 47 multiple myeloma cell lines against the NCATS MIPE library collection: KMS27_JCRB cell viability assay (AID 1918970); note: nearly all actives have a fitted effect of over 30% in size
How it was run: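 Viability inhibition screen, 48 h compound exposure, luminescent ATP read-out.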

[7] = Quantitative High-Throughput drug screen in 47 multiple myeloma cell lines against the NCATS MIPE library collection: MMM1_PLB cell viability assay (AID 1918976); note: nearly all actives have a fitted effect of over 35% in size
How it was run: as §2

[8] = Quantitative High-Throughput drug screen in 47 multiple myeloma cell lines against the NCATS MIPE library collection: MOLP8_DSMZ cell viability assay (AID 1918977); note: nearly all actives have a fitted effect of over 45% in size
How it was run: as §2

[9] = Quantitative High-Throughput drug screen in 47 multiple myeloma cell lines against the NCATS MIPE library collection: KMS26_JCRB cell viability assay (AID 1918975); note: nearly all actives have a fitted effect of over 45% in size
How it was run: (§3)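 Inhibition of cell viability is measured here. Each line was plated at 500 cells per well, treated with MIPE 4.0 drugs, kept 48 hours at 37C, then assayed for ATP content by CellTiter-Glo luminescence.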

[10] = Quantitative High-Throughput drug screen in 47 multiple myeloma cell lines against the NCATS MIPE library collection: KMS12BM_JCRB cell viability assay (AID 1918971); note: nearly all actives have a fitted effect of over 35% in size
How it was run: as §3
Potency is the fitted concentration of half-maximal effect.

CN1CCC(=C2c3ccccc3CC(=O)c3sccc32)CC1
active: Potency [1] 7.43 µM | Potency [5] 4.18 µM
inactive: Potency [2] | Potency [3] | Potency [4]

CC(C)NCC(O)c1ccc(O)c(O)c1 (stereo not given)
active: Potency [1] 0.0418 µM | Potency [6] 1.18 µM | Potency [2] 5.26 µM | Potency [3] 1.18 µM | Potency [4] 0.372 µM | Potency [7] 7.43 µM | Potency [8] 23.5 µM

CN(C)C(=O)C(CCN1CCC(O)(c2ccc(Cl)cc2)CC1)(c1ccccc1)c1ccccc1
inactive: Potency [6] | Potency [2]
active: Potency [1] 18.7 µM | Potency [3] 14.8 µM | Potency [9] 16.6 µM | Potency [7] 16.6 µM | Potency [5] 23.5 µM

CCN1CCCC1CNC(=O)c1cc(S(=O)(=O)CC)c(N)cc1OC (stereo not given)
active: Potency [7] 5.26 µM
inactive: Potency [1] | Potency [6] | Potency [2] | Potency [3] | Potency [9]

NC12CC3CC(CC(C3)C1)C2
inactive: Potency [10] | Potency [7]
active: Potency [1] 0.118 µM | Potency [5] 16.6 µM

Cc1cn([C@H]2C=C[C@@H](CO)O2)c(=O)[nH]c1=O
active: Potency [1] 12.1 µM | viability [4] 91.7% [at 92.2 µM]
inactive: Potency [6] | Potency [2] | Potency [9] | Potency [5]

CC12CC3CC(C)(C1)CC(N)(C3)C2
inactive: Potency [10]
active: Potency [1] 20.9 µM | Potency [3] 20.9 µM

CC(C)NCC(O)COc1ccc(CCOCC2CC2)cc1 (stereo not given)
inactive: Potency [1] | Potency [6] | Potency [2] | Potency [9] | Potency [5]

COc1cc2nc(N3CCN(C(=O)c4ccco4)CC3)nc(N)c2cc1OC
active: Potency [1] 7.43 µM | Potency [6] 9.35 µM | Potency [2] 7.43 µM | Potency [3] 8.33 µM | Potency [8] 20.9 µM | Potency [5] 8.33 µM

CCOC(=O)C(C)(C)Oc1ccc(Cl)cc1
inactive: Potency [6] | Potency [2] | Potency [3] | Potency [5]
active: Potency [1] 0.662 µM | Potency [7] 7.43 µM

Nc1c2c(nc3ccccc13)CCCC2
inactive: Potency [1] | Potency [6] | Potency [2] | Potency [5]

CC1(CN2CCC(n3c(=O)[nH]c4ccccc43)CC2)OCc2ccccc2-n2cccc21 (stereo not given)
active: Potency [1] 13.2 µM | Potency [10] 16.6 µM | Potency [9] 5.9 µM | Potency [7] 5.9 µM
inactive: Potency [2]

CCCNCC(O)COc1ccccc1C(=O)CCc1ccccc1 (stereo not given)
inactive: Potency [10] | Potency [8] | Potency [5]
active: Potency [1] 16.6 µM

O=C(CCCN1CCC(O)(c2ccc(Cl)cc2)CC1)c1ccc(F)cc1
active: Potency [1] 2.96 µM | Potency [3] 13.2 µM
inactive: Potency [10]

Fc1ccc([C@@H]2CCNC[C@H]2COc2ccc3c(c2)OCO3)cc1
inactive: Potency [1] | Potency [2] | Potency [9]
active: Potency [10] 14.8 µM | Potency [7] 14.8 µM

Clc1ccccc1C(c1ccccc1)(c1ccccc1)n1ccnc1
active: Potency [1] 18.7 µM | Potency [10] 16.6 µM | Potency [2] 7.43 µM | Potency [7] 23.5 µM

CC(=O)OCC(CCn1cnc2cnc(N)nc21)COC(C)=O
inactive: Potency [1] | Potency [10] | Potency [2] | Potency [3] | Potency [9] | Potency [5]

CN(C)C(=N)N=C(N)N
inactive: Potency [1] | Potency [6] | Potency [2] | Potency [3] | Potency [9] | Potency [5]

NCCCCCC(=O)O
active: Potency [7] 0.296 µM
inactive: Potency [1] | Potency [10] | Potency [3] | Potency [9] | Potency [5]

O=C(C1CCCCC1)N1CC(=O)N2CCc3ccccc3C2C1 (stereo not given)
inactive: Potency [1] | Potency [6] | Potency [2] | Potency [3] | Potency [9]

C[C@H]1c2cccc(O)c2C(O)=C2C(=O)[C@]3(O)C(O)=C(C(N)=O)C(=O)[C@@H](N(C)C)[C@@H]3[C@@H](O)[C@@H]21
inactive: Potency [6]
active: Potency [1] 16.6 µM | Potency [2] 29.6 µM | Potency [9] 23.5 µM | Potency [5] 18.7 µM

OCCN1CCN(CCCN2c3ccccc3Sc3ccc(C(F)(F)F)cc32)CC1
active: Potency [1] 2.96 µM | Potency [2] 9.35 µM | Potency [3] 16.6 µM | Potency [4] 14.8 µM | Potency [9] 20.9 µM | Potency [5] 20.9 µM

Cc1ccccc1N1C(=O)c2cc(S(N)(=O)=O)c(Cl)cc2NC1C (stereo not given)
inactive: Potency [1] | Potency [10] | Potency [3] | Potency [9] | Potency [5]

CN1CCC(=C2c3ccccc3C=Cc3ccccc32)CC1
active: Potency [1] 7.43 µM | Potency [6] 23.5 µM | Potency [2] 20.9 µM | Potency [3] 9.35 µM | Potency [5] 5.9 µM

Cc1cc(C(C)(C)C)c(O)c(C)c1CC1=NCCN1
inactive: Potency [1] | Potency [10] | Potency [2] | Potency [5]

Clc1ccc2nsnc2c1NC1=NCCN1
inactive: Potency [1] | Potency [6] | Potency [5]

Nc1nnc(-c2cccc(Cl)c2Cl)c(N)n1
inactive: Potency [6] | Potency [9]
active: Potency [1] 20.9 µM | Potency [5] 23.5 µM
